Shown are actives, neighbours in structure and some others; about 7.4% of the full set was active somewhere.
3T3 cytotox: Cytotoxic Profiling in NIH 3T3 Cell Line of Diverse Libraries Using Quantitative High-Throughput Screening. hit rate 4.3% among 94,000. AID 1345082, 2018. NIH 3T3 viability, CellTiter-Glo ATP luminescence, 48-72 h. Potency, µM (doses to about 96.7 µM), usual class: inhibitors; further: nearly all actives have a fitted effect of over 55% in size
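Viability of NIH 3T3 cells after 48 or 72 hr compound treatment at 37 °C was assessed by CellTiter-Glo, with luminescence imaged following a 10 min room-temperature step.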
HEK293 viab: GF-AFC viability counterscreen for inhibitors of alpha-synuclein gene (SNCA) expression. HEK-293-SNCA-luc viability, GF-AFC fluorescence, 24 h. Potency, µM (titrated, usually from 57.1 µM), usual class: cytotoxic. hit rate 0.12% among 150,000; further: nearly all actives have a fitted effect of over 30% in size
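HEK-293-SNCA-luc cells (1500/well) plated 24 h, then exposed 24 h to a dilution series; GF-AFC added 30 min at 37C, fluorescence 405/540 nm; normalised to medium-only and DMSO wells, Hill fit.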
Luciferase inh: Firefly luciferase inhibition profiling of diverse chemical library using quantitative high-throughput screening | Potency, µM (series often up to 115 µM), hits mostly inhibitors | hit rate 2.5% among 76,000 | purified P. pyralis luciferase, luminescence, biochemical | Luciferin 4-monooxygenase (Photinus pyralis), P08659; further: nearly all actives have a fitted effect of over 65% in size
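Biochemical qHTS: compound (6-point titration) added to 10uM D-luciferin plus 10uM ATP in Tris acetate pH 7.5 buffer with Mg, Tween-20 and BSA, then purified enzyme at 10nM; light output imaged.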
SNCA expr inh: Primary qHTS assay for inhibitors of alpha-synuclein gene (SNCA) expression; HEK-293 SNCA-luciferase knock-in, luminescence, 24 h; Potency, µM (top dose mostly 57.2 µM), most hits filed as inhibitors; hit rate 0.17% among 140,000; AID 1671194, 2021; further: nearly all actives have a fitted effect of over 45% in size
NPR1 antag: Natriuretic polypeptide receptor (hNpr1) antagonism - Primary qHTS | hit rate 1.6% among 76,000 | Atrial natriuretic peptide receptor 1 (Homo sapiens), P16066 | HEK293 hNpr1 GloSensor cGMP, ANP-stimulated luminescence | Potency, µM (top dose mostly 46.3 µM), most hits filed as inhibitors | AID 1347048, 2019; calls by dose curve; further: nearly all actives have a fitted effect of over 60% in size
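HEK293 cells stably expressing human Npr1 and cGMP GloSensor pGS-40F, loaded 2 h with 2% GloSensor reagent, given compound 30 min at room temperature. Luminescence read before and 20 min after 0.1 nM hNppA.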
HEK293 tox: Cytotoxic Profiling in HEK 293 Cell Line of Diverse Libraries Using Quantitative High-Throughput Screening; HEK 293 viability, ATP luminescence (CellTiter-Glo), 48-72 h; Potency, µM (top dose mostly 115 µM), hits mostly inhibitors; hit rate 6.6% among 94,000; AID 1345083, 2018; further: nearly all actives have a fitted effect of over 60% in size
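HEK 293 seeded at 250 cells/well receive compound via pintool. After 48 or 72 hr at 37 degree Celsius, 5% CO2 and 95% humidity, CellTiter-Glo is dispensed and luminescence read following 10 min at room temperature.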
A number is an active result; . = inactive; ? = inconclusive; / = no result shown; ! = a repeat was not active; [ ] = dose if it differs, or a comment. Unless noted, the call rests on the fitted dose curve; in most records, active means well fitted curve in the direction sought with a large enough effect; inconclusive means small, poorly fitted or top-dose-only effect, or another doubt; inactive means no such curve, though single readings can be large; an effect the other way counts as inactive or inconclusive.

SMILES | 3T3 cytotox | HEK293 viab | Luciferase inh | SNCA expr inh | NPR1 antag | HEK293 tox
O=C(NCc1ccc(F)cc1F)c1cc2n(n1)CC(c1ccc(Cl)cc1)OC2 (stereo not given) | ? | . | . | . | ? | ?
COc1cccc(NC(=O)Nc2cccc(-c3ccc(N4CCOCC4)nn3)c2)c1 | ? | ? | 1µM | . | ? | ?
COCCNC(=O)CN1CN(c2ccccc2)C2(CCN(C(=O)C3CCCCC3)CC2)C1=O | . | . | . | . | . | .
O=C(Nc1ncc(-c2cccc(F)c2)c2c1OCC2)c1ccncc1 | ? | . | . | . | . | .
CC1=C[C@@H](CNS(=O)(=O)c2ccc(F)cc2)[C@H](C(C)C)C[C@H]1CC(=O)NCCN(C)C | 40µM | . | . | . | . | ?
COc1ccc(-c2nc(C3CC3)nc3c2CN(C(=O)c2ccccc2F)CC3)cc1 | 28µM | . | / | . | / | .
COc1ccc(Cl)cc1NC(=O)Cn1c(N2CCN(c3ccccc3)CC2)nc(C)cc1=O | . | . | . | . | . | ?
COc1ccccc1CC(=O)N1CCC(Cc2nc(-c3ccccc3)no2)CC1 | ? | . | . | . | ? | ?
COc1ccc(-c2cnc3[nH]cc(CC(=O)NC4CCC(O)CC4)c3c2)cc1 (stereo not given) | 25µM | . | . | . | . | ?
COc1ccccc1C(=O)N1CCCn2nc(C)c(-c3ccccc3OCc3ccccc3)c21 | ? | . | . | . | . | ?
O=C1NC2(CCCN(C(=O)c3ccccc3F)C2)COc2ccccc21 (stereo not given) | ? | . | . | . | 13µM | 35µM
O=C(Nc1ccccc1)NC1CCN(Cc2ccc(-c3ccsc3)cc2)C1 (stereo not given) | ? | . | / | . | / | ?
CCOC(=O)NC1CCCN(Cc2cccc(-c3ccc(C)c(Cl)c3)c2)C1 (stereo not given) | ? | . | / | . | / | 39.8µM
Cc1ccc(-c2cnc([C@@H]3COCCN3Cc3cn(C)c4ccccc34)[nH]2)cc1 | ? | . | . | . | ? | 56µM
Cc1nnc2ccc(N3CCCC(NC(=O)c4cccc(Cl)c4)C3)nn12 (stereo not given) | ? | / | / | / | / | 79µM
CCCCOCCOc1nc(-c2ccc(C(=O)O)c(F)c2)sc1C | / | . | / | . | / | /
COc1ccc(CN2C[C@H](O)C[C@H]2c2nc(-c3ccc(C)c(F)c3)no2)cc1 | ? | . | 35µM | . | . | ?
CCOc1cccc(CN2CC(Oc3ccc(-c4noc(COC)n4)cc3)C2)c1 | ? | . | . | . | ? | ?
O=C1OC[C@@H]2CCN(Cc3ccc(F)cc3)Cc3ccc(F)cc3N12 | . | . | . | . | . | ?
COc1ccccc1N1CCN(C(=O)[C@@H]2Cc3c[nH]c4cccc(c34)[C@H](CC(C)C)N2)CC1 | ? | . | . | ? | . | ?
Cc1cc(C)cc(-c2ccc(C(=O)N3CCC(Oc4cccnc4)CC3)cn2)c1 | ? | . | . | . | . | ?
COCCNC(=O)C1CCCCN1Cc1ccc(-c2ccsc2)cc1 (stereo not given) | ? | . | / | . | / | ?
Cc1ccc(-c2cccc(CN3CCCC(N[S+](C)(=O)[O-])C3)c2)cc1Cl (stereo not given) | 28.2µM | . | / | ? | / | 22.4µM
COc1ccc(NC(=O)c2cc(-c3ccc[nH]3)n[nH]2)cc1 | . | . | 13µM | . | . | .
CC(C)N1C[C@H](O)C[C@H]1c1nnc2n1CCN(C(=O)c1nccn1C)CC2 | . | . | . | . | . | .
SMILES | 3T3 cytotox | HEK293 viab | Luciferase inh | SNCA expr inh | NPR1 antag | HEK293 tox
O=C(O)Cn1ccc2cc(OCC3CCN(C(=O)C4CCCC4)CC3)cnc21 | 100µM | . | . | . | . | .
COc1ccc(-c2cc(N3CCCN(C(=O)Cc4c[nH]c5ccccc45)CC3)n[nH]2)cc1 | ? | . | . | . | . | ?
Nc1cccc(-c2ccc(N3CCOCC3)nn2)c1 | ? | . | 3.2µM | ? | ? | ?
F[C@@H]1CN(C2CCOCC2)C[C@@H]1OCc1nc2ccccc2o1 | . | . | . | . | . | .
N#Cc1cccc(OCc2nc3c(n2Cc2ccccc2)C(=O)N(Cc2ccccc2F)CCN3)c1 | 28µM | ? | . | ? | . | ?
CC(C)C[C@@H]1N[C@H](C(=O)NC2CCCC2)Cc2c[nH]c3cccc1c23 | 50µM | ? | . | ? | . | 32µM
Cc1ccsc1[C@@H]1CCN(C(=O)c2ccc(-n3cnnn3)cc2)C[C@H]1O | ? | . | . | . | . | .
O=C(C1CCCCN1Cc1ccc(-c2cccs2)cc1)N1CCN(Cc2ccccc2)CC1 (stereo not given) | 32µM | .[12.5 µM] | / | ? | / | ?
Fc1ccccc1CN1CCC[C@H]1c1nc(-c2ccnc(N3CCOCC3)c2)no1 | ? | . | . | . | . | 89µM
CCN1c2cc(C(=O)Nc3cccc(Br)c3)ccc2C(=O)N2CCCCC21 (stereo not given) | 17.8µM | .[12.5 µM] | . | . | . | 17.8µM
COc1cccc(CC(=O)N2CCOc3ccc(CN4CCc5ccccc5C4)cc3C2)c1 | ? | ? | . | . | ? | ?
COc1cccc(-c2cc3c(=O)n(CCNC(=O)Cc4cccc(F)c4)ccn3n2)c1 | ? | . | 11.2µM | . | . | ?
CC(C)c1noc(-c2ccn3c(CNC(=O)c4cccc(N(C)C)c4)nnc3c2)n1 | ? | . | 28.2µM | . | . | ?
CN1CCN(C(=O)c2cc(-c3cccc(C(F)(F)F)c3)c3nncn3n2)CC1 | ? | . | / | . | / | .
Cc1noc2c(-c3cccc(O)c3)cc(-c3cccs3)nc12 | 40µM | . | . | . | . | 71µM
O=C1C(Oc2ccc(F)cc2)C2(CCCCC2)N1Cc1ccc(F)cc1 (stereo not given) | 25µM | ? | / | . | / | 40µM
Cc1ccc(C)c(NC(=O)Cn2c(N3CCC(C)CC3)nc(C)cc2=O)c1 | ? | . | . | . | . | 28µM
O=C(Nc1ccc2c(c1)OCCO2)N1CCC2(CC1)CC(Cc1ccccc1)CCO2 (stereo not given) | ? | . | / | . | / | ?
CN1CCCN(S(=O)(=O)c2ccc3c(c2)OCCO3)c2ccccc21 | ? | . | . | . | . | 32µM
C/C=C(/C)C(=O)O[C@H]1[C@H](OC(=O)/C(C)=C\C)[C@@]23C(CC1(C)C)[C@]1(CCC4[C@@]5(C)CC[C@H](O[C@@H]6O[C@H](C(=O)O)[C@@H](O)[C@H](O[C@@H]7O[C@H](CO)[C@H](O)[C@H](O)[C@H]7O[C@@H]7O[C@@H](C)[C@H](O)[C@@H](O)[C@H]7O[C@@H]7OC[C@@H](O)[C@H](O)[C@H]7O)[C@H]6O[C@@H]6O[C@H](CO)[C@H](O)[C@H](O)[C@H]6O)C(C)(C)C5CC[C@@]4(C)[C@]1(C)C[C@H]2O)O[C@H]3O (stereo not given in full) | / | 3.6µM | / | / | / | /
Cc1cn2nc(C(=O)N3CCC(NC(=O)CCC4CCCC4)CC3)cc2c(=O)[nH]1 | . | . | . | . | . | .
Cc1cc(C)cc(-c2ccc(CN3CCCC(N[S+](=O)([O-])c4cccc(C(F)(F)F)c4)C3)cc2)c1 (stereo not given) | 32µM | . | / | ? | / | ?
Fc1cccc(-c2cnc(Nc3cnccn3)c3c2CCO3)c1 | ? | . | ? | . | . | 100µM
